Test results from PubChem BioAssay (NCI).
Compounds without any hit were thinned out: in the full panel of roughly 79,000, 15% have a hit. Values without a mark were called inactive. Activity calls are given as the source filed them. No stated cut-off is given here; in the data, active means growth inhibition above about 70%; inactive means the rest.

Key:
[1] = NCI Yeast Anticancer Drug Screen. Data for the rad50 strain (AID 155);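 further: 0% = growth of vehicle-only cultures of the same strain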; details: S. cerevisiae rad50 strain growth inhibition; at 50.0 µM; hits give high values
Outline: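 Compounds were tested on a yeast strain with an engineered DNA damage repair alteration; the reported value is growth inhibition normalised to vehicle treatment.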

[2] = NCI Yeast Anticancer Drug Screen. Data for the mec2-1 strain (AID 157); details: S. cerevisiae mec2-1 strain, at 50.0 µM, hits give high values
Outline: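 Readout is yeast growth inhibition, normalised to vehicle-treated controls, in the mec2-1 strain exposed to compound.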

[3] = NCI Yeast Anticancer Drug Screen. Data for the sgs1 mgt1 strain (AID 161);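 further: 0% = growth of cultures given vehicle only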; details: S. cerevisiae sgs1 mgt1 strain, at 50.0 µM, hits give high values
Outline: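 Percent growth inhibition was derived by comparing compound-exposed mutant yeast with vehicle-exposed cultures. The strain carries alterations in DNA damage repair.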

[4] = NCI Yeast Anticancer Drug Screen. Data for the cln2 rad14 strain (AID 165);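 further: 0% = growth equal to vehicle treated cultures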; details: S. cerevisiae cln2 rad14 strain, at 50.0 µM, hits give high values
Outline: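 Relative to vehicle controls, growth inhibition of compound-treated cln2 rad14 yeast was recorded.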

[5] = NCI Yeast Anticancer Drug Screen. Data for the bub3 strain (AID 167); details: S. cerevisiae bub3 mutant strain, at 50.0 µM, hits give high values
Outline: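 Growth of a checkpoint-deficient yeast mutant is measured after compound exposure. Values represent inhibition relative to vehicle.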

[6] = NCI Yeast Anticancer Drug Screen. Data for the mlh1 rad18 strain (AID 175); details: S. cerevisiae mlh1 rad18 strain growth inhibition; at 50.0 µM; hits give high values
Outline: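 Test agents were incubated with a yeast strain of defined genotype (DNA damage repair defect). Inhibition of growth was derived by comparison with vehicle-exposed cultures.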

SMILES	growth inhibition [1]	growth inhibition [2]	growth inhibition [3]	growth inhibition [4]	growth inhibition [5]	growth inhibition [6]
NC(=O)N/N=C1\CC2CC1C1CCCC21 (stereo not given)	8.05%	5.35%	-1.75%	-0.5%	-8.9%	15.3%
N#CC1C[C@@H]2CC3(CCC2CN1C(=O)c1ccccc1)OCCO3 (stereo not given in full)	8.25%	-9.6%	-12.1%	-24.6%	0.9%	-14%
COC(=O)C(C/C=C(\C)c1ccccc1)C(C)=O (stereo not given)	-13.1%	-23.7%	-25%	19.1%	-23.1%	-0.35%
c1ccc2cc(CNCCCCNCCCNCc3ccc4ccccc4c3)ccc2c1	63.8%	38.6%	62.3%	46.2%	85% (active)	76.3% (active)
CCc1cccc(C(C)C)c1NC(=O)/C(=N\NC(N)=O)C(C(=O)OC)c1cnc2ccccc2n1 (stereo not given)	19.8%	29.8%	1.15%	11.1%	26.1%	21.4%
CC1(C)Oc2ccc3c(=O)cc(-c4ccccc4)oc3c2C1C(=O)O (stereo not given)	4.7%	-14.5%	-18.6%	-22.6%	9.7%	-24%
CC(C)CCc1ccccc1O	-14.7%	-21.1%	-28.6%	-19.9%	0.1%	-14.5%
c1ccc(-c2[nH]nc3nc4c(nc23)CCCC4)cc1	7.4%	-5.3%	-5.1%	-32.9%	-33%	6.6%
C=C(C)COc1ccc(C2OCC(CC)C(CCC)O2)cc1 (stereo not given)	-4.3%	-10.6%	-7.5%	-45%	5%	-9.25%
COC1=CC(=O)C(C(C)=O)=C(C2(C)C(=O)CCCC2=O)C1=O	-12.3%	0.5%	-0.6%	6.25%	5.15%	7.25%
CC1CC(C)OC(c2ccco2)O1 (stereo not given)	2.4%	-20.6%	-11.9%	-37.6%	-15.1%	16.2%
CC(C)(C)C(=O)CC(=O)C(F)(F)C(F)(F)C(F)(F)F.CC(C)(C)C(=O)CC(=O)C(F)(F)C(F)(F)C(F)(F)F.CC(C)(C)C(=O)CC(=O)C(F)(F)C(F)(F)C(F)(F)F.[Eu]	9.65%	39.4%	21.2%	39.5%	39.8%	-1.2%
CCCCN(CCCC)C(=O)C(=O)C(C#N)c1ccc(C)cc1 (stereo not given)	-7%	-0.8%	6.15%	17.6%	20.7%	-9.3%
Cc1ccc(F)c2[nH]c(-c3ccccc3)cc(=O)c12	14.9%	3.45%	-1.2%	-5.95%	8%	12%
Nc1nc2c(-c3ccc([N+](=O)[O-])cc3)nnn2c2cccc(Cl)c12	-9.7%	-15.8%	-18.4%	4.85%	-32.5%	-14.7%
C(=C\c1ccc(-c2ccccc2)cn1)/c1ccccc1	-8.5%	-15.8%	-3.45%	-26.6%	24.8%	-12%
CCCCCCCC(=O)NCCCC(C)Nc1cc(OC)cc2cccnc12 (stereo not given)	39.7%	47%	19.4%	14.9%	22%	28.1%
COc1ccccc1-n1on1-c1ccccc1OC	4.3%	18.1%	-3.4%	-30.9%	9.75%	20.1%
Cc1cc(C)c(NC(=O)NC2CCCCC2)cc1C	3.95%	-9.3%	4.15%	-1.6%	10.2%	34.9%
Cc1ccc(/C=C(/C#N)C(N)=O)cc1	11.2%	0.05%	21.4%	17.6%	12.5%	29.9%
